According to PubChem BioAssay AID1159580 (chemical genetic matrix, 2015):
About 2,000 (36%) of roughly 5,500 compounds were called active. About 18% were inconclusive and are not listed. No stated cut-off is given here; in the data, active means normalized growth mostly below about 0.91 (no sharp cut-off); inconclusive means no clear call, values can overlap the other calls; inactive means mostly above about 0.92. The list shows a part of the results.

Assay: chemical genetic growth profiling, strain panel (AID 1159580);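 further: tested at 20 µM; growth read once vehicle control cultures reached saturation at 30 °C; 1 = growth at the plate median or of vehicle wells; lower values mean less growth of the strain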
Conditions: S. cerevisiae deletion strains, growth OD

Measured: normalized growth

CCC1OC(=O)[C@H](C)C(=O)[C@H](C)[C@@H](OC2O[C@H](C)C[C@H](N(C)C)[C@H]2O)[C@](C)(OC)C2(CCCn3cnc(-c4cccnc4)c3)C[C@@H](C)C(=O)[C@H](C)[C@H]3N(C2)C(=O)O[C@]13C (stereo partly drawn)
inactive: locus YAL013W, strain DEP1, active compounds read low 1 | locus YAL021C, strain ccr4, active compounds read low 0.973 | locus YAL026C, strain drs2, active compounds read low 0.976 | locus YAL030W, strain snc1, active compounds read low 0.981 | locus YBL061C, strain skt5, active compounds read low 0.98 | locus YBR009C, strain hhf1, active compounds read low 0.962 | locus YBR021W, strain FUR4, active compounds read low 1 | locus YBR023C, strain chs3, active compounds read low 0.998 | locus YBR171W, strain sec66, active compounds read low 0.984 | locus YBR229C, strain ROT2, active compounds read low 1 | locus YBR231C, strain swc5, active compounds read low 0.984 | locus YBR279W, strain paf1, active compounds read low 0.996 | locus YCL011C, strain gbp2, active compounds read low 0.981 | locus YCL016C, strain dcc1, active compounds read low 0.975 | locus YCL029C, strain bik1, active compounds read low 1 | locus YCL069W, strain vba3, active compounds read low 0.979 | locus YCR088W, strain abp1, active compounds read low 0.979 | locus YDL005C, strain med2, active compounds read low 0.989 | locus YDL035C, strain GPR1, active compounds read low 1.01 | locus YDL040C, strain nat1, active compounds read low 0.982 | locus YDL074C, strain BRE1, active compounds read low 1.02 | locus YDL101C, strain DUN1, active compounds read low 1.01 | locus YDL134C, strain PPH21, active compounds read low 1.01 | locus YDL185W, strain tfp1, active compounds read low 1.01 | locus YDL192W, strain arf1, active compounds read low 1.01 | locus YDR001C, strain nth1, active compounds read low 0.983 | locus YDR069C, strain doa4, active compounds read low 0.996 | locus YDR101C, strain arx1, active compounds read low 0.985 | locus YDR137W, strain rgp1, active compounds read low 0.937 | locus YDR150W, strain NUM1, active compounds read low 1.01 | locus YDR159W, strain sac3, active compounds read low 0.96 | locus YDR162C, strain NBP2, active compounds read low 1.02 | locus YDR195W, strain ref2 0.968 | locus YDR297W, strain sur2, active compounds read low 0.982 | locus YDR318W, strain mcm21, active compounds read low 1 | locus YDR334W, strain swr1, active compounds read low 0.977 | locus YDR335W, strain msn5, active compounds read low 0.976 | locus YDR388W, active compounds read low 1.01 | locus YDR392W, strain spt3, active compounds read low 0.936 | locus YDR502C, strain sam2, active compounds read low 0.991 | locus YEL003W, strain gim4, active compounds read low 0.958 | locus YEL037C, strain rad23, active compounds read low 0.975 | locus YEL061C, strain CIN8 (second series), active compounds read low 0.983 | locus YEL061C, strain CIN8, active compounds read low 1 | locus YER015W, strain faa2, active compounds read low 0.987 | locus YER016W, strain bim1, active compounds read low 0.992 | locus YER110C, active compounds read low 0.993 | locus YER111C, strain swi4, active compounds read low 0.964 | locus YER155C, strain BEM2 (second series), active compounds read low 1.02 | locus YER155C, strain BEM2, active compounds read low 1.01 | locus YER167W, strain BCK2, active compounds read low 1.01 | locus YFR010W, strain ubp6, active compounds read low 0.995 | locus YGL078C, strain dbp3, active compounds read low 1.01 | locus YGL086W, strain mad1, active compounds read low 0.995 | locus YGL167C, strain pmr1, active compounds read low 0.986 | locus YGL173C, strain kem1, active compounds read low 0.975 | locus YGL227W, strain vid30, active compounds read low 0.978 | locus YGL240W, strain doc1, active compounds read low 0.994 | locus YGL248W, strain PDE1, active compounds read low 1 | locus YGL253W, strain hxk2, active compounds read low 0.965 | locus YGR078C, strain PAC10, active compounds read low 1.03 | locus YGR135W, strain pre9, active compounds read low 0.993 | locus YGR229C, strain SMI1, active compounds read low 1.01 | locus YGR252W, strain gcn5, active compounds read low 0.965 | locus YHR013C, strain ard1, active compounds read low 0.96 | locus YHR027C, strain rpn1, active compounds read low 0.99 | locus YHR030C, strain SLT2, active compounds read low 0.999 | locus YHR079C, strain IRE1 (second series), active compounds read low 0.991 | locus YHR094C, strain hxt1, active compounds read low 1 | locus YHR129C, strain ARP1, active compounds read low 1 | locus YHR142W, strain chs7, active compounds read low 0.973 | locus YHR200W, strain rpn10, active compounds read low 1 | locus YIL066C, strain RNR3, active compounds read low 1.01 | locus YIL073C, strain SPO22, active compounds read low 0.991 | locus YIL125W, strain kgd1, active compounds read low 1 | locus YIR030C, strain dcg1, active compounds read low 0.999 | locus YJL092W, strain hpr5, active compounds read low 0.979 | locus YJL095W, strain BCK1 (second series), active compounds read low 0.995 | locus YJL095W, strain BCK1, active compounds read low 1 | locus YJL115W, strain asf1, active compounds read low 0.973 | locus YJL129C, strain trk1, active compounds read low 1.01 | locus YJL134W, strain LCB3, active compounds read low 1.01 | locus YJL154C, strain vps35, active compounds read low 0.977 | locus YJL164C, strain tpk1, active compounds read low 0.977 | locus YJL166W, strain qcr8, active compounds read low 0.998 | locus YJL168C, strain set2, active compounds read low 0.999 | locus YJL187C, strain SWE1 (second series), active compounds read low 0.999 | locus YJL187C, strain SWE1, active compounds read low 0.984
